# Paper PMC5540273 (PLoS ONE, 2017)
# Columns and labels:
# Settings in all cases: concentration: 1 μM, replicates: in singlicate; n = 1
# MERTK = system: MERTK
# MET = system: MET
# MINK = system: T1, MINK
# T1 construct: gene MINK1
# MKK7 = system: MKK7
# MKNK1 = system: MKNK1
# MKNK2 = system: MKNK2
# MLCK = system: T2, MLCK
# T2 construct: gene MYLK3
# MLK1 = system: T3, MLK1
# T3 construct: gene MAP3K9
# MLK2 = system: MLK2
# MLK3 = system: MLK3
# 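Note: KINOMEscan kinase panel screen.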
Structure (SMILES),%Inh (MERTK) [%],%Inh (MET) [%],%Inh (MINK) [%],%Inh (MKK7) [%],%Inh (MKNK1) [%],%Inh (MKNK2) [%],%Inh (MLCK) [%],%Inh (MLK1) [%],%Inh (MLK2) [%],%Inh (MLK3) [%]
Nc1nc(-c2ccccn2)c(-c2ccnc3ccccc23)s1 [GW548057],2,0,56,14,1,0,0,0,0,0
Cc1ccc(C)c(NC(=O)NCCNc2ccnc(Nc3ccc(F)cc3)n2)c1 [GSK1379878],2,0,0,0,0,0,0,0,0,4
CCn1c(-c2ccncc2)nc2cnccc21 [SB-735216],0,1,19,5,5,33,0,8,0,0
O=C(Nc1ccccc1F)NC1CCN(c2ccnc(Nc3ccc(F)cc3)n2)C1 (centres unmarked) [GSK1379722],6,0,0,0,7,23,10,0,0,9
Cc1cccc(-c2nc(Nc3ccc4[nH]nnc4c3)c3ccccc3n2)n1 [GW867587],19,0,0,0,8,0,0,0,0,0
COc1ccc(NC(=O)c2ccc(-c3cc(-c4nnc(C)o4)ccc3C)cc2)cc1 [GW595885],21,0,0,34,2,12,0,0,0,11
NC(=O)c1sc(-n2cnc3ccccc32)cc1OCc1ccccc1F [GSK1024306],32,20,1,0,10,0,0,9,0,7
CNc1nccc(-c2c(-c3ccc(F)cc3)ncn2C2CCN(C)CC2)n1 [SB-222903],0,6,43,0,0,0,0,0,31,0
CN1CCC(n2cnc(-c3ccc(F)cc3)c2-c2ccnc(NC3CCNCC3)n2)CC1 [SB-229482],0,0,0,11,0,32,0,38,5,0
CSc1nn2c(=O)cc(N3CCOCC3)nc2n1Cc1cccc(Cl)c1Cl [GSK2347225],40,0,21,0,20,2,13,0,4,11
Cn1ccc2ncnc(Nc3ccc(Oc4cccc(Cl)c4)c(Cl)c3)c21,13,2,7,0,16,0,0,7,15,0
Nc1nc(-c2ccc3c(N)n[nH]c3c2)cc(N2CCCCC2)n1 [GSK2228768],0,0,0,0,0,23,0,0,0,0
O=c1cc(N2CCOCC2)nc2n(Cc3cccc(Cl)c3)ccn12 [GSK2296823],15,0,0,12,0,15,0,0,19,0
Clc1ccc(-c2cc(-c3c[nH]nc3-c3ccccn3)ccn2)cc1 [GW681251],27,0,78,30,0,3,0,0,0,0
CCCc1ccc(S(=O)(=O)NC2CCN(c3ccnc(Nc4ccc(OC)cc4)n3)C2)cc1 (centres unmarked) [GSK1379737],16,0,0,0,0,6,11,0,0,4
CSc1ccc(NC2=C(c3ccccc3Cl)C(=O)NC2=O)cc1 [SB-342411],0,0,2,39,100,0,0,9,0,4
CN1c2ccc(-c3ccc(C(=O)NCCO)cc3)cc2-c2[nH]ncc2S1(=O)=O,0,2,46,0,0,0,0,29,27,18
Fc1cccc(COc2ccc(Nc3ncnc4cc[nH]c34)cc2Cl)c1,0,8,34,0,19,10,0,9,0,32
O=C(CCO)NCCn1ccc2ncnc(Nc3ccc(Oc4cccc(C(F)(F)F)c4)c(Cl)c3)c21,0,0,0,0,0,12,0,0,0,0
Cl.Cl.c1ccc(-c2cc3ccncc3cc2OC2CCNCC2)cc1 [GSK1122999],46,0,6,0,29,4,10,0,0,23
C[C@H]1CC[C@@H](C(=O)Nc2ccccc2)CN1c1cc(-c2ccc3c(N)n[nH]c3c2)nc(N)n1 [GSK2283293],11,100,17,0,0,3,0,0,0,0

Structure (SMILES),%Inh (MERTK) [%],%Inh (MET) [%],%Inh (MINK) [%],%Inh (MKK7) [%],%Inh (MKNK1) [%],%Inh (MKNK2) [%],%Inh (MLCK) [%],%Inh (MLK1) [%],%Inh (MLK2) [%],%Inh (MLK3) [%]
Clc1cccc(-c2nc(Nc3ccncc3)c3ccccc3n2)c1 [GW873004],7,33,16,0,18,0,0,2,16,0
Nc1n[nH]c2nnc(-c3ccccc3)cc12 [SB-517389],13,0,23,0,77,12,86,0,0,0
CC(C)(C)c1ccc(-n2cnc3c(N)ncnc32)cc1 [SKF-97263],41,0,14,6,0,29,4,2,61,0
CS(=O)(=O)CCNCc1nc(-c2ccc3ncnc(Nc4ccc(OCc5cccc(F)c5)c(Cl)c4)c3c2)cs1.Cl [GW583340],0,0,0,0,0,0,0,0,0,0
CC(C)(C)OC(=O)NC1CCCN(c2cc(-c3ccc4c(N)n[nH]c4c3)nc(N)n2)C1 (centres unmarked) [GSK2286096],18,0,11,0,12,10,0,0,0,0
COc1ccc(Nc2nccc(N3CCC(NC(=O)c4cccc(NC(C)=O)c4)C3)n2)cc1 (centres unmarked) [GSK1379732],24,0,17,0,0,12,31,0,0,12
Cl.c1ccc(Cn2ncc3cc(Nc4ncnc5ccccc45)ccc32)cc1 [GW273749],9,0,0,0,6,30,0,0,0,0
Nc1nc(-c2ccc3c(N)n[nH]c3c2)cc(N2CCC[C@@H](C(=O)Nc3ccccc3)C2)n1.O=C(O)C(F)(F)F.O=C(O)C(F)(F)F [GSK2288359],0,0,0,0,11,1,0,0,0,0
FC(F)(F)c1cc(Nc2nccc(-c3c(-c4ccc(Cl)cc4)nn4ncccc34)n2)ccc1Cl [GW829351],11,0,0,0,0,0,10,0,4,0
Cl.c1ccc(Cn2ccc3cc(Nc4ncnc5ccccc45)ccc32)cc1 [GW275568],0,2,12,7,6,12,0,0,0,13
COc1ccc(Nc2nccc(N3CCC(NC(=O)Nc4ccc5c(c4)OCO5)C3)n2)cc1 (centres unmarked) [GSK1379745],34,20,3,24,21,6,31,6,19,38
Fc1ccc(-c2ncn(CCCNCc3ccccc3)c2-c2ccncc2)cc1,35,0,3,10,28,0,0,4,0,0
CC(=O)Nc1n[nH]c2ncc(-c3ccccc3)cc12 [SB-548492],37,4,30,2,0,62,0,8,6,3
Cn1cc(-c2ccc3c(c2)CCN3C(=O)Cc2cccc(C(F)(F)F)c2)c2c(N)ncnc21 [GSK2606414],43,0,0,0,0,1,12,0,27,8
Oc1ccc2ncnc(Nc3ccc(OCc4ccccc4)cc3)c2c1 [GI262866],34,5,0,0,0,15,0,0,24,0
CC(C)N1CCC(n2cnc(-c3ccc(F)cc3)c2-c2ccnc(N)n2)CC1 [SB-223132],0,14,7,0,2,0,0,0,4,0
Cc1cc(N2CCC(NS(=O)(=O)c3ccc(F)cc3)CC2)nc(Nc2cccc(C#N)c2)n1.O=C(O)C(F)(F)F [GSK1653537],39,0,0,0,7,3,0,12,0,15
FC(F)(F)c1ccc(-c2nn3ncccc3c2-c2ccnc(Nc3cccc(C(F)(F)F)c3)n2)cc1 [GW828205],1,21,12,0,0,0,0,4,0,0
c1ccc(-c2ccc3c(-c4ccnc(Nc5ccc6c(c5)OCCO6)n4)cnn3n2)cc1 [GW818941],58,100,0,21,0,2,4,12,39,28
COc1cc2ncnc(Nc3ccc(OCc4ccccc4Br)c(Cl)c3)c2cc1OC.Cl [GI261590],7,0,0,0,0,11,0,0,11,9
